Among the test systems are NCI-H23 lung; NCI-H226 lung; NCI-H322M lung; HOP-62 NSCLC; NCI-H460 lung; NCI-H522 lung; A549/ATCC NSCLC; 786-0 renal; COLO 205 colon.
Common to all, as to assay: NCI-60 one-dose screen, 48 h (100 = growth as untreated, 0 = no growth, -100 = all killed)
Common to all, as to details: 10 µM unless noted

Each structure is given as a SMILES string. This is part of a sample that, as a whole, favours compounds with a hit. Of some 83,000 tested, about 20% had one in any assay.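 A percent growth of 40 corresponds to 60% growth inhibition; 0 means no net growth; -100 means all cells died. Active threshold: below 10.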 A number with no mark means an inactive call. Activity calls are given as the source filed them.

As to `C=C1CCC2C3(C)COC(c4cccs4)OC3CCC2(C)C1CC(Sc1ccccc1)C1=CCOC1=O` (configuration not stated), the growth was 79.1% in the test on NCI-H23 lung; 87.7% in the test on NCI-H226 lung; 94.9% in the test with NCI-H322M lung; 118% in the test on HOP-62 NSCLC; 107% in the test with NCI-H460 lung; 65.5% in the test on NCI-H522 lung. For the same compound, the growth was 79.7% in the test with A549/ATCC NSCLC, 91.9% in the test on 786-0 renal and 115% in the test with COLO 205 colon.
On to `CC12CC[C@@H]3[C@]4(C)COC(c5cn[nH]c5-c5cccc(Br)c5)O[C@@H]4CC[C@@]3(C)[C@@H]1CC(C1=CCOC1=O)O2` (some centres not stated), for which the growth with NCI-H23 lung was 38%; in the test on NCI-H226 lung, 37.8%; with NCI-H322M lung, 48.6%; in the test with HOP-62 NSCLC, 70.3%; in the test on NCI-H460 lung it was 23.7%; in the test with NCI-H522 lung, 24.9%. The growth in the test on A549/ATCC NSCLC was 25%; in the test on 786-0 renal, 53.1%; in the test on COLO 205 colon, 10.5%.
Regarding `CC12CC[C@@H]3[C@]4(C)COC(c5cn[nH]c5-c5cccc(Cl)c5)O[C@@H]4CC[C@@]3(C)[C@@H]1CC(C1=CCOC1=O)O2` (some centres not stated), the growth is 43.5% with NCI-H23 lung; 42.9% in the test on NCI-H226 lung; 52.1% in the test with NCI-H322M lung; 74.6% in the test with HOP-62 NSCLC; 33.7% in the test on NCI-H460 lung; 26.8% with NCI-H522 lung. The growth was 26.7% with A549/ATCC NSCLC, 47.5% in the test with 786-0 renal and 18.3% in the test on COLO 205 colon.
Take `NS(=O)(=O)c1ccc(CCNC(=O)CSc2ccc(-c3ccc(Br)cc3)nn2)cc1`: the growth in the test with NCI-H23 lung was 47.2%; in the test on NCI-H226 lung, 70.3%; in the test with NCI-H322M lung, 81.2%; in the test with HOP-62 NSCLC, 75.9%; with NCI-H460 lung, 51.4%; in the test on NCI-H522 lung, 52.9%. Also, the growth with A549/ATCC NSCLC is 62%; in the test on 786-0 renal it was 75.3%; in the test on COLO 205 colon, 83.6%.
Regarding `COc1ccc2[nH]c(=O)c(CSc3nccc(-c4ccc(OC)c(OC)c4)n3)cc2c1`, the growth is 35.4% in the test with NCI-H23 lung; -13.2% (active) in the test with NCI-H226 lung; 40.6% with NCI-H322M lung; 0.29% (active) in the test with HOP-62 NSCLC; 18.1% in the test on NCI-H460 lung; -17.4% (active) with NCI-H522 lung. The figures for the growth in the test with A549/ATCC NSCLC, with 786-0 renal and in the test on COLO 205 colon were 18.3%, 30.4% and 36.5%, respectively.
As to `O=c1[nH]c(=O)c2c(-c3cc4ccccc4oc3=O)ccnc2[nH]1`, the growth was 61.3% in the test with NCI-H23 lung; 74.8% in the test with NCI-H226 lung; 97% in the test on NCI-H322M lung; 26.4% in the test on HOP-62 NSCLC; 88.8% in the test on NCI-H460 lung; 68.5% in the test on NCI-H522 lung. The growth is 91.9% with A549/ATCC NSCLC, 43.9% in the test with 786-0 renal and 108% with COLO 205 colon.
As to `COc1c(F)ccc(C(=O)Nc2ccc3nc(NC(=O)C4CCCN(S(=O)(=O)c5cccc(Br)c5)C4)sc3c2)c1F` (configuration not stated), the growth with NCI-H23 lung was 96.3%; with NCI-H226 lung, 88.4%; in the test with NCI-H322M lung, 94%; with HOP-62 NSCLC it was 107%; in the test with NCI-H460 lung it was 80.3%; in the test on NCI-H522 lung, 78.9%. Moreover, the growth in the test on A549/ATCC NSCLC was 75.6%; with 786-0 renal, 70%; with COLO 205 colon, 86.4%.
With `COc1ccc2c(c1)c(/C=N/Nc1ccc3ccccc3n1)cn2C`, the growth with NCI-H23 lung is 36.4%; with NCI-H226 lung, 32.9%; in the test on NCI-H322M lung, 36.2%; in the test on HOP-62 NSCLC, 38.1%; with NCI-H460 lung it was -64.8% (active); in the test with NCI-H522 lung, 3.83% (active). Moreover, the growth was 14.9% in the test with A549/ATCC NSCLC, -87% (active) in the test with 786-0 renal and -82.7% (active) in the test on COLO 205 colon.
With `CN(C)c1nc(NCCNS(=O)(=O)c2ccc(C3=Nc4c(N)nc(N)nc4NC(c4ccc(Cl)cc4)C3)cc2)nc(Nc2ccc(F)cc2)n1` (configuration not stated), the growth in the test on NCI-H23 lung was 50.8%; in the test on NCI-H226 lung it was 54.7%; in the test on NCI-H322M lung it was 66%; in the test with HOP-62 NSCLC, 80.3%; in the test with NCI-H460 lung, 19.4%; with NCI-H522 lung it was 40.1%. Besides, the growth in the test on A549/ATCC NSCLC is 62.7%; in the test on 786-0 renal, 24.3%; in the test on COLO 205 colon, 3.23% (active).
Consider `COc1ccc(-c2nc3cc(C)ccc3n2CC(=O)N=Nc2c(O)[nH]c3ccc(OC)cc23)cc1`, for which the growth was -65.1% (active) in the test on NCI-H23 lung; -66.6% (active) in the test with NCI-H226 lung; -4.47% (active) in the test with NCI-H322M lung; -70.5% (active) with HOP-62 NSCLC; -48% (active) with NCI-H460 lung; -40.9% (active) in the test with NCI-H522 lung. For the same compound, the growth is -49.7% (active) in the test with A549/ATCC NSCLC, -69.3% (active) in the test on 786-0 renal and -68.2% (active) with COLO 205 colon.
As to `COc1c(F)ccc(C(=O)Nc2ccc3nc(NC(=O)C4CCCN(S(=O)(=O)c5ccc(Cl)cc5)C4)sc3c2)c1F` (configuration not stated), the growth in the test on NCI-H23 lung was 85.7%; in the test with NCI-H226 lung, 76%; in the test on NCI-H322M lung, 86.6%; in the test with HOP-62 NSCLC, 102%; in the test on NCI-H460 lung it was 81.3%; with NCI-H522 lung, 76.6%. Moreover, the growth was 65.6% with A549/ATCC NSCLC, 54.7% with 786-0 renal and 77.8% in the test with COLO 205 colon.
Take `CCCn1cc(-c2nc(Nc3ccc(C(=O)NCCCCNc4cccc5c4C(=O)N(C4CCC(=O)NC4=O)C5=O)cc3)nc3[nH]ccc23)cn1` (configuration not stated): the growth in the test with NCI-H23 lung was 65.3%; in the test on NCI-H226 lung it was 20.9%; with NCI-H322M lung, 7.64% (active); in the test with HOP-62 NSCLC, -1.38% (active); in the test on NCI-H460 lung it was 107%; in the test on NCI-H522 lung it was 27%. For the same compound, the growth was 21.1% in the test on A549/ATCC NSCLC, 22.9% in the test on 786-0 renal and -10.3% (active) in the test with COLO 205 colon.
In the case of `Cn1cc(-c2cc(N)n3nc(-c4cn(C)c5ncc(Br)cc45)cc3n2)c2cc(Br)cnc21`, the growth with NCI-H23 lung was -31.1% (active); in the test on NCI-H226 lung, 78%; in the test on NCI-H322M lung, 69.1%; in the test on HOP-62 NSCLC, 48.3%; in the test on NCI-H460 lung it was -65.6% (active); in the test on NCI-H522 lung, 51.2%. For the same compound, the figures for the growth with A549/ATCC NSCLC, with 786-0 renal and in the test on COLO 205 colon were -22.3% (active), -40.8% (active) and 12.3%, respectively.

(Values after PubChem BioAssay (NCI).)
